About 3,700 (0.93%) of roughly 400,000 compounds were called active. Not shown: some 3% with an inconclusive outcome. This is one part of a sample in which actives are shown more often than they occur. The calls are words filed in the database; no cut-off is given here.

The target of the test is T1, Vitamin D3 receptor (Homo sapiens) (UniProt P11473).
T1 sequence (whole entry): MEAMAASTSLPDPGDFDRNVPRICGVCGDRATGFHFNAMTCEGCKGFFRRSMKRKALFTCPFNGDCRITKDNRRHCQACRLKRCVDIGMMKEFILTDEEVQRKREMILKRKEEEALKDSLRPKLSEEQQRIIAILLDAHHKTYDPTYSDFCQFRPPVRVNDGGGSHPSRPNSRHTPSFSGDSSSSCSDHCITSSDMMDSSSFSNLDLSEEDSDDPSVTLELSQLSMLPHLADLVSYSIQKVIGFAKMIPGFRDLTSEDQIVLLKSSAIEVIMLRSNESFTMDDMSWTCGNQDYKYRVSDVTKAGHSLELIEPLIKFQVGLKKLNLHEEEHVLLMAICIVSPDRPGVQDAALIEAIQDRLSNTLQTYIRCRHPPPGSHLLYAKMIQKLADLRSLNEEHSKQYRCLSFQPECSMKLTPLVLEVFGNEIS
Kind of test: Inhibitors of the vitamin D receptor (VDR): qHTS. [Related pubchem assays (depositor defined):AID504855]. Type of test: functional. In general terms: qHTS replaces the single test concentration by a dilution series.
Regarding `COc1ccccc1/C=C/C(=O)c1cccs1`, the Potency is 25.1 µM (active).

As to `O=C(/C=C/c1ccc(Cl)cc1)c1cccs1`, the Potency is 3.16 µM (active).

Consider `CCCc1nnc(NC(=O)C2C(=O)c3cccc4c3N(CC4)C2=O)s1` (stereo not drawn), for which the Potency is 79.4 µM (active).

(Values after ChEMBL document CHEMBL1201862, “PubChem BioAssay data set” (2004).)
